Assay results as given in the supplement of paper PMC7866885, “A novel bicyclic 2,4-diaminopyrimidine inhibitor of Streptococcus suis dihydrofolate reductase” (PeerJ, 2021).
± gives the standard deviation.

Test system: Streptococcus suis P1/7
Assay: percent growth relative to DMSO control; higher = less growth inhibition
Conditions: 10 µM; incubation time 18 h
Procedure: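 CLSI broth microdilution: 5x10^4 CFU of Streptococcus suis (strain P1/7 or HE06) incubated with 10 µM Pathogen Box compound in cation-adjusted Mueller Hinton broth, 37 °C, 5% CO2, 18 h. Growth read as OD600 and expressed as percent of the DMSO-treated control (100%); mean ± SD of three independent experiments.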

SMILES	percent growth [%]
N#Cc1ccc(-c2ccc(OCC(N)=O)cc2)cc1	94.4 ± 35
CCc1cc(=O)n(C)c(SC(C)C(=O)Nc2ccc(F)cc2)n1 (stereo not given)	74.8 ± 63
CNCCC(Oc1ccc(C(F)(F)F)cc1)c1ccccc1 (stereo not given)	98.5 ± 39
CNc1nnc(Sc2cnn(-c3ccccc3)c(=O)c2Cl)s1	110 ± 52
Cc1cc(C)n2nc(C(=O)Nc3cc(C(F)(F)F)ccc3N3CCOCC3)nc2n1	81.4 ± 16
O=C(NCc1ccco1)N1CCN(Cc2ccc(Cl)s2)CC1	91.1 ± 21
CCCCOC(=O)Nc1cc2nc(C3CCCCC3)[nH]c2cc1N1CCCC1	62.9 ± 63
Cc1cc(C)cc(COc2ccc3c(C)c(CCC(=O)O)c(=O)oc3c2C)c1	35.3 ± 14
CCc1nc2ccc(Cl)cn2c1C(=O)NCc1ccc(N2CCC(c3ccc(OC(F)(F)F)cc3)CC2)cc1	111 ± 65
Cc1ccc(-c2cc(C(=O)Nc3cccnc3)c3cc(Br)ccc3n2)cc1	69.7 ± 1.4
COC(=O)c1c(NC(=O)c2cc3ccccc3oc2=O)sc2c1CCN(Cc1ccccc1)C2	149 ± 81
c1csc(-c2cnc3sc(NCC4CCOCC4)nn23)c1	91.2 ± 16
CC(C)(C)OC(=O)N1CCC(Cn2nc(-c3cnc4ccccc4c3)c3c(N)ncnc32)CC1	74.1 ± 6.8
O=C(c1cc2ccccc2o1)N1CCN(Cc2ccc3c(c2)OCO3)CC1	102 ± 20
COc1ccc(-c2onc(C(F)(F)F)c2-c2ccc(Cl)cc2)c(O)c1	19.4 ± 34
Cc1nc2ccccn2c1C(=O)NCc1ccc(Cl)cc1	133 ± 76
CCS(=O)(=O)N(Cc1ccco1)Cc1cc2ccc(C)cc2nc1O	77.1 ± 19
COC(=O)C1=C(C)NC(C)=C(C(=O)OC(C)C)C1c1cccc2nonc12 (stereo not given)	73.6 ± 34
Cc1cc(O)nc(-n2nc(C)cc2C)n1	2.28 ± 2.3
COc1ccc(Cn2cnc3c(-c4ccco4)nc(Cl)nc32)cc1	102 ± 42

SMILES	percent growth [%]
CCOc1ccc(-c2nc(CNCCc3ccc(F)cc3)cs2)cc1	29.5 ± 51
N#Cc1nc(-c2ccccc2F)oc1NCCc1ccccc1	98.7 ± 25
COc1ccc2nc(C)cc(OCC(=O)NCc3ccccc3)c2c1	75.5 ± 9.7
c1ccc(-c2[nH]c3ccccc3c2C(c2ccccn2)N2CCCC2)cc1 (stereo not given)	108 ± 23
O=S(=O)(c1ccc(Cl)cc1)N1CCN(C(=S)NCc2ccco2)CC1	92.6 ± 17
NC(CC(=O)c1ccc(Cl)cc1Cl)C(Cl)(Cl)Cl (stereo not given)	23.2 ± 36
Cc1cc(C)nc(-n2nc(C)cc2Nc2ccccc2)n1	0.0724 ± 0.12
CCOC(=O)c1noc(N)c1-c1ccccc1	113 ± 32
CC[C@@H]([C@H](C)O)n1ncn(-c2ccc(N3CCN(c4ccc(OC[C@@H]5CO[C@@](Cn6cncn6)(c6ccc(F)cc6F)C5)cc4)CC3)cc2)c1=O	77.5 ± 0.79
Nc1nc(N)c2c3c(sc2n1)CN(Cc1ccccc1)CC3	87.8 ± 9.9
Nc1ncnc2c1c(Cc1cccc3ccccc13)nn2CC1CCNCC1	75 ± 5.4
O=C(Nc1ccccc1-c1nc2c(C(=O)O)cccc2o1)c1ccccc1	68.3 ± 5.7
CC(C)(C(=O)Nc1ccc(F)cc1)n1cc(-c2ccccc2F)cn1	84.1 ± 6.1
OC[C@H]1O[C@@H](n2c3ccc(Cl)cc3c3c(-c4cc5ccccc5o4)ncnc32)C(O)[C@H]1O (stereo not given in full)	74.8 ± 13
CN1CCC(c2cc(-c3ccncc3)c(-c3ccc(F)cc3)[nH]2)CC1	165 ± 140
CC1=Nc2ccc(Cl)cc2C(c2ccccc2)N1CCNC(=O)CN(C)C (stereo not given)	84.5 ± 16
Nc1ncnc2c1ncn2C[C@@H](O)[C@@H](O)C(=O)O	87.3 ± 15
Cc1ccc(Oc2ccc(NC(=O)CNc3ccccc3N3CCCC3=O)cc2)cc1	104 ± 14
Cc1nc(-c2ccccn2)nc(NCCc2ccc(S(C)(=O)=O)cc2)c1Cl	73.3 ± 11
Clc1ccc(CCNc2cc(-c3ccccc3)nc3ncnn23)cc1	81.5 ± 18
